This note sets out measurements from the supplement of paper PMC9262897, “Low-cost anti-mycobacterial drug discovery using engineered E. coli” (Nature Communications, 2022).

Counter-ions that a name gives are not always drawn. ± gives the standard deviation of the averaged measurements.

This assay relates to E. coli TESEC Mtb Alr. The assay can be described thus: growth (OD600 after 10 h); higher = more growth (less inhibition). The following applies: arabinose 10000 nM; compound 0.1 mM; raw OD600 reference: median of DMSO wells 0.264, cell-free background 0.041. Here is the method: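 TESEC Mtb Alr E. coli, or the Alr+ wild-type control, in 384-well plates with Prestwick library compounds at 0.1 mM and 1% DMSO, across arabinose induction levels of 1E3 to 1E7 nM. Growth is read as OD600 after 10 h at 37 °C in triplicate biological replicates.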
Take `CCCNC(C)(C)COC(=O)c1ccccc1` [Meprylcaine hydrochloride]: the growth was found to be 0.2777 ± 0.0023. For `CN1CCC(=C2c3ccccc3CCc3cccnc32)CC1` [Azatadine maleate], the growth turned out to be 0.256 ± 0.0041.

Regarding `CNC(=C[N+](=O)[O-])NCCSCc1csc(CN(C)C)n1` [Nizatidine], the growth worked out at 0.274 ± 0.0044. Then `Fc1ccc(C(c2ccc(F)cc2)N2CCN(C/C=C/c3ccccc3)CC2)cc1` [Flunarizine dihydrochloride], with 0.0787 ± 0.0024; and `CC(C(=O)O)c1cccc(C(=O)c2ccccc2)c1` (stereo not given) [Ketoprofen], with 0.271 ± 0.012; and `C1N2CN3CN1CN(C2)C3` [Methenamine], with 0.275 ± 0.0029.

With `Cc1c(N(C)CS(=O)(=O)O)c(=O)n(-c2ccccc2)n1C` [Dipyrone], the growth turned out to be 0.251 ± 0.0032. With `Cc1onc(-c2ccccc2)c1-c1ccc(S(N)(=O)=O)cc1` [Valdecoxib] the figure was 0.216 ± 0.029; with `O=C(C1CCCCC1)N1CC(=O)N2CCc3ccccc3C2C1` (stereo not given) [Praziquantel], 0.237 ± 0.015; with `Clc1ccc(Cn2c(CN3CCCC3)nc3ccccc32)cc1` [Clemizole hydrochloride], 0.0496 ± 0.00062. For `O=C(O)c1ccccc1OP(=O)(O)O` [Fosfosal], the growth was found to be 0.266 ± 0.0057. On to `COc1ccc(C2CNC(=O)C2)cc1OC1CCCC1` (stereo not given) [Rolipram], for which the growth came to 0.29 ± 0.0047. The compound `CCC1=C(C)CN(C(=O)NCCc2ccc(S(=O)(=O)NC(=O)N[C@H]3CC[C@H](C)CC3)cc2)C1=O` [Glimepiride] had a growth of 0.239 ± 0.0027. Then `CC(=O)Nc1c(I)c(C(=O)N[C@H]2C(O)O[C@H](CO)[C@@H](O)[C@@H]2O)c(I)c(N(C)C(C)=O)c1I` (stereo not given in full) [Metrizamide], with 0.273 ± 0.0038. `CN(C(=O)C(Cl)Cl)c1ccc(OC(=O)c2ccco2)cc1` [Diloxanide furoate] had a growth of 0.256 ± 0.01.

`Cc1c(Cl)cccc1Nc1ccccc1C(=O)O` [Tolfenamic acid] yielded a growth of 0.0413 ± 0.0001. Then `COc1ccc(C(=O)CC(=O)c2ccc(C(C)(C)C)cc2)cc1` [Avobenzone], with 0.197 ± 0.016; and `NCc1ccccc1CC(=O)N[C@@H]1C(=O)N2C(C(=O)O)=C(CSc3nnnn3CC(=O)O)CS[C@H]12` [Ceforanide], with 0.167 ± 0.0036; and `CN(C)CCCN1c2ccccc2CCc2ccccc21` [Imipramine hydrochloride], with 0.285 ± 0.013. Then `COc1ccc(-c2cc(=O)c3c(O)cc(O[C@@H]4O[C@H](CO[C@@H]5O[C@@H](C)[C@H](O)[C@@H](O)[C@H]5O)[C@@H](O)[C@H](O)[C@H]4O)cc3o2)cc1O` [Diosmin], with 0.277 ± 0.0034. `COC(=O)N/N=C/c1c[n+]([O-])c2ccccc2[n+]1[O-]` [Carbadox] showed a growth of 0.1488 ± 0.00015.

In turn, `N=C(N)NC(=O)c1nc(Cl)c(N)nc1N` [Amiloride hydrochloride dihydrate] displayed a growth of 0.257 ± 0.003.

On to `Nc1nc(Cl)nc2c1ncn2[C@H]1C[C@H](O)[C@@H](CO)O1` [Cladribine], for which the growth came out at 0.0701 ± 0.0033. Turning to `CO[C@@]1(NC(=O)C2SC(=C(C(N)=O)C(=O)O)S2)C(=O)N2C(C(=O)O)=C(CSc3nnnn3C)CS[C@@H]21` (stereo not given in full) [Cefotetan], the growth was found to be 0.04147 ± 0.00015.

`CC(=O)O[C@H]1C[C@@]2(C)[C@@H](C[C@@H](O)[C@H]3[C@@]4(C)CC[C@@H](O)[C@@H](C)[C@@H]4CC[C@@]32C)/C1=C(\CCC=C(C)C)C(=O)O` [Fusidic acid sodium salt] registered a growth of 0.0411 ± 0.001. As for `COc1ccc(CN(CCN(C)C)c2ccccn2)cc1` [Pyrilamine maleate], the growth was 0.263 ± 0.0074. With `C#C[C@]1(O)CC[C@H]2[C@@H]3CCC4=Cc5oncc5C[C@]4(C)[C@H]3CC[C@@]21C` [Danazol] the figure was 0.174 ± 0.022; with `CCN(CC)C(C)CN1c2ccccc2Sc2ccccc21` (stereo not given) [Ethopropazine hydrochloride], 0.271 ± 0.016.

`CCCNC(C)C(=O)Nc1c(C)csc1C(=O)OC` (stereo not given) [Articaine hydrochloride] had a growth of 0.266 ± 0.0049. `Cc1ccc(Cl)c(Nc2ccccc2C(=O)O)c1Cl` [Meclofenamic acid sodium salt monohydrate] returned a growth of 0.0424 ± 0.00044. `CC(=O)Nc1ccc(OCC(O)CNC(C)C)cc1` (stereo not given) [Practolol]: the growth was determined as 0.257 ± 0.0077. `CN(C)CCOC(=O)COc1ccc(Cl)cc1` [Meclofenoxate hydrochloride] registered a growth of 0.267 ± 0.0092. With `NCCNCCNCCNCCN` [Tetraethylenepentamine pentahydrochloride] the figure was 0.263 ± 0.0027; with `C#C[C@]1(O)CC[C@H]2[C@@H]3CCC4=CC(=O)CC[C@@H]4[C@H]3CC[C@@]21C` [Norethindrone], 0.221 ± 0.012; with `Nc1c(Br)cc(Br)cc1CN[C@H]1CC[C@H](O)CC1` [Ambroxol hydrochloride], 0.283 ± 0.0086. In the case of `Clc1ccc(C(c2ccccc2Cl)C(Cl)Cl)cc1` (stereo not given) [Mitotane], the growth was found to be 0.224 ± 0.01. Then `Cc1nc2ccccn2c(=O)c1CCN1CCC(C(=O)c2ccc(F)cc2)CC1` [Pirenperone], with 0.268 ± 0.013; and `O=c1cc(-c2ccc(O)c(O)c2)oc2cc(O)cc(O)c12` [Luteolin], with 0.05 ± 0.0007; and `CC[N+](C)(C)c1cccc(O)c1` [Edrophonium chloride], with 0.266 ± 0.004. `CCn1cc(C(=O)O)c(=O)c2cc(F)c(N3CCNC(C)C3)c(F)c21` (stereo not given) [Lomefloxacin hydrochloride] yielded a growth of 0.03993 ± 0.00021.
